# Experimental data published in PubChem BioAssay (NCATS).
# Records with an inconclusive call do not appear. Activity calls are given as the source filed them. Calls follow the shape of the dose curve; as a rule, active = well fitted curve in the direction sought with a large enough effect; inconclusive = small, poorly fitted or top-dose-only effect, or another doubt; inactive = no such curve, though single readings can be large; an effect the other way counts as inactive or inconclusive.
# What was measured:
# [1] = molecular target: Furin (Homo sapiens) (UniProt P09958); experiment: Furin counterscreen qHTS for Zika virus inhibitors (AID 1347149);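 also: purified recombinant full-length human furin enzyme at 5 nM; fluorescence gain from furin cutting a BOC-RVRR-AMC peptide substrate over 15 min; top concentration of the series differs between compounds; nearly all actives have a fitted effect of over 70% in size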
# How it was run: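 Fluorogenic cleavage of BOC-RVRR-AMC (2 microM final, Km ~15 µM) was monitored (ex 340, em 450 nm) at 37C after 15 min RT preincubation of 5 nM furin with compounds in HEPES pH 7.0 buffer with CaCl2 and Triton X-100. Percent inhibition was fitted to a 4-parameter Hill curve.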
# [2] = Confirmatory screen GU Rhodamine qHTS for Zika virus inhibitors qHTS (AID 1347157); also: potency is read from the fitted curve at half-maximal effect; nearly all actives have a fitted effect of over 70% in size
# How it was run: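 Compounds, tested up to 114 microM, were incubated for 15 minutes with 25 nM unlinked NS2B-NS3 protease at pH 8.0. Cleavage of 1.5 microM Rhodamine110 substrate was then followed by fluorescence for 15 minutes.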
# [3] = ZIKV-mCherry secondary qHTS for Zika virus inhibitors (AID 1347158); also: top concentration of the series differs between compounds
# How it was run: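 After overnight seeding at 37 °C, Vero cells receive compound and then ZIKV-mCherry (MOI 1). Following 48-72 h infection, cells are fixed, counterstained with Hoechst, and imaged; percent infected cells is derived from an mCherry intensity cut-off of 450 RFU.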
# [4] = Confirmatory screen NINDS Rhodamine qHTS for Zika virus inhibitors (AID 1347161); also: potency is read from the fitted curve at half-maximal effect; nearly all actives have a fitted effect of over 60% in size
# How it was run: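 Aprotinin served as in-plate control. Conditions: 25 nM linked NS2B-NS3, pH 8.0 Tris buffer, titrated compounds, 15 min preincubation and 15 min reaction with 1.5 microM Rhod110 substrate at room temperature.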
# [5] = tested on: Zika virus NS2B-NS3 protease (linked construct); experiment: 384 well plate NINDS Rhodamine confirmatory qHTS for Zika virus inhibitors (AID 1347164);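 also: fluorescence from protease cleavage of Ac-LKRR-rhodamine 110 substrate; potency is read from the fitted curve at half-maximal effect; nearly all actives have a fitted effect of over 65% in size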
# How it was run: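 Linked protease at a final 5 nM, 30 nM or 60 nM was preincubated ~15 min with compounds, then given 10 microM Ac-LKRR-Rhodamine 110. Fluorescence (ex 485/em 538 nm) after 25 min in the dark at room temperature.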
# Sequence of Furin (Homo sapiens) (P09958 whole entry, looked up): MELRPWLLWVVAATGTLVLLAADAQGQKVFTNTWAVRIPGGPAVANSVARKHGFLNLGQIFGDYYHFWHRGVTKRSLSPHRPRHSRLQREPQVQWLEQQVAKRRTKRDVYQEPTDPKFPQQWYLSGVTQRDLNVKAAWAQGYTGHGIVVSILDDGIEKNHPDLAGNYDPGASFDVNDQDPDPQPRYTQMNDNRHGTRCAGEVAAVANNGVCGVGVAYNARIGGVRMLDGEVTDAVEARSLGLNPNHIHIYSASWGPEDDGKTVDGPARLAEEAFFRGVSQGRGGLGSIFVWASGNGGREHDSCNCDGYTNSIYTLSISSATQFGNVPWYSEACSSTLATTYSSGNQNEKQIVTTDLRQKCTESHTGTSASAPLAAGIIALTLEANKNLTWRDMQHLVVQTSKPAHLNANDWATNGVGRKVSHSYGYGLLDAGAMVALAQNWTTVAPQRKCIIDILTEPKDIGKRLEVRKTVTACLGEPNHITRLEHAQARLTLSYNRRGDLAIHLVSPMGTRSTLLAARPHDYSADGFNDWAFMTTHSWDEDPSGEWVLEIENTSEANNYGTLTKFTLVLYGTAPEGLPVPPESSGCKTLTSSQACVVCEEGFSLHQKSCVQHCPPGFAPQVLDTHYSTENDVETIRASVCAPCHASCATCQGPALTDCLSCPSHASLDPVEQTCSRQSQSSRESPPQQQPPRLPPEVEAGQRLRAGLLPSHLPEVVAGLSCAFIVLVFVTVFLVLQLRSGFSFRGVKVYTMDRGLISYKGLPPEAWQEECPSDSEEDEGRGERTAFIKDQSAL
smiles,measurement,setting,value
Cc1oc2c(cc(NS(=O)(=O)c3ccc(Br)cc3)c3ccccc32)c1C(=O)OCc1ccccc1,Potency,[1],inactive
same,Potency,[2],31.6 µM (active)
same,Potency,[3],inactive
same,Potency,[4],39.8 µM (active)
same,Potency,[5],63.1 µM (active)
